The values that follow come from PubChem BioAssay AID1211 (NMMLSC, 2008).

The structures appear in SMILES notation. Active and inactive are the calls of the source. How the calls were made is not given here.

For the assay, the target named is Estrogen receptor (Homo sapiens) (UniProt P03372). Briefly: displacement of fluorescent estrogen from ERalpha – cell-based, Cos7 ERalpha-GFP, flow cytometry, primary screen (AID 1211).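 Further: 0% = DMSO vehicle wells and 100% = no E2-Alexa633 signal left.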 The following applies: fluorescent ligand competition, stronger effect = higher value.
Sequence of Estrogen receptor (Homo sapiens) (P03372 whole entry, looked up): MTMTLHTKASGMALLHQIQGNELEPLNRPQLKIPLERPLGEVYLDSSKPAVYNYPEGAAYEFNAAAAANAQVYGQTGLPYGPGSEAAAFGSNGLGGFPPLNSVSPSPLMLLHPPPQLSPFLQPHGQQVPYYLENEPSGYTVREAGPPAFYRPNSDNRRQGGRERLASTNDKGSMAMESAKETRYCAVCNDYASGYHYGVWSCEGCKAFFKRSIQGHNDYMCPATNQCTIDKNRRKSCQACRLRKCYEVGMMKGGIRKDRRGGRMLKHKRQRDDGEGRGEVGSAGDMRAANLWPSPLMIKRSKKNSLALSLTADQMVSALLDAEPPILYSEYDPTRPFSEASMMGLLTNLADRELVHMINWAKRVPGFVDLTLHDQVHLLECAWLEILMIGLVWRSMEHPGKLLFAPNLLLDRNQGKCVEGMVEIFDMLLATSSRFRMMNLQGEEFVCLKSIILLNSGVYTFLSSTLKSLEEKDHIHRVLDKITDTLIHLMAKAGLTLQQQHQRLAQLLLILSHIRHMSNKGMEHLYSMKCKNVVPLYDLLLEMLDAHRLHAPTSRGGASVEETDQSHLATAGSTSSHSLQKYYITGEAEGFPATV

On to `Cc1ccc(-c2nn(-c3ccccc3)cc2/C=N/NC(=O)c2ccc(Br)o2)cc1`, for which the inhibition of ligand binding reads like this: (at 10 µM) 42% (inactive); (binding inhibition, at 0.1 µM) 49%.
For `N#CC1=C(N)OC2=C(CCC/C2=C/c2ccoc2)C1c1ccoc1` (stereo not given), the inhibition of ligand binding runs as follows: (at 10 µM) 56% (inactive); (binding inhibition, at 0.1 µM) 40%.
For `O=C(COC(=O)c1cccc(S(=O)(=O)N2CCc3ccccc3C2)c1)NCc1ccco1`, in that order: 35% (inactive) and 7%.
Turning to `O=C(O)C1Nc2c(C(=O)N3CCOCC3)cccc2C2C=CCC12` (stereo not given), the inhibition of ligand binding was 28% (inactive) (at 10 µM) and 15% (binding inhibition, at 0.1 µM).
For `COc1cccc(-c2nnc(NC(=O)Cc3cccs3)s2)c1`, in that order: 52% (inactive) and 20%.
Take `O=C(Oc1ccc(-c2cnc3ccccc3n2)cc1)c1ccc(Br)o1`: the inhibition of ligand binding is 58% (inactive) (at 10 µM) and 1% (binding inhibition, at 0.1 µM).
Take `Oc1cccc(-c2nc3ccc4ccccc4c3c3c2CCC3)c1`: the inhibition of ligand binding reads like this: (at 10 µM) 33% (inactive); (binding inhibition, at 0.1 µM) 21%.
As to `O=C(c1cc2sccc2n1Cc1ccccc1)N1CCc2ccccc21`, the inhibition of ligand binding (at 10 µM) was 45% (inactive) and the inhibition of ligand binding (binding inhibition, at 0.1 µM) came out at 20%.
On to `CCC1(C)NC(=O)N(CC(=O)Nc2sc3c(c2C(N)=O)CCC3)C1=O` (stereo not given), for which the inhibition of ligand binding is, setting by setting: (at 10 µM) 15% (inactive); (binding inhibition, at 0.1 µM) 16%.
For the compound `Cc1ccc(C)c(SCC(=O)OCC(=O)c2ccco2)c1`, the inhibition of ligand binding by setting is: (at 10 µM) 0% (inactive); (binding inhibition, at 0.1 µM) 28%.
For `CCC(=O)Oc1ccc(C(CC)C(CC)c2ccc(OC(=O)CC)cc2)cc1` (stereo not given), in that order: 80% (active) and 89%.
For `CC(C)C1Nc2c(O)cc(Cl)c([N+](=O)[O-])c2C2C=CCC21` (stereo not given), in that order: 40% (inactive) and 16%.
For `CN(C)NC(=S)Nc1ccc2nc(-c3ccccn3)c(-c3ccccn3)nc2c1`, in that order: 11% (inactive) and 4%.
In the case of `CS(=O)(=O)c1ccc2nc(NC(=O)CCC(=O)c3cccs3)sc2c1`, the inhibition of ligand binding reads like this: (at 10 µM) 33% (inactive); (binding inhibition, at 0.1 µM) 14%.
For `COc1nc(-c2ccc(Cl)cc2)ccc1-c1noc(-c2ccco2)n1`, in that order: 57% (inactive) and 14%.
Consider `c1ccc(OCc2nnc3sc(C4COc5ccccc5O4)nn23)cc1` (stereo not given), for which the inhibition of ligand binding is 0% (inactive) (at 10 µM) and 5% (binding inhibition, at 0.1 µM).
For `O=C(Oc1ccc2c(c1)OCO2)c1cc2c(s1)CCC2`, in that order: 32% (inactive) and 27%.
In the case of `CN1C(=O)CC(C(=O)O)SC1=Nc1cc(Cl)c(O)c(Cl)c1` (stereo not given), the inhibition of ligand binding (at 10 µM) was 17% (inactive) and the inhibition of ligand binding (binding inhibition, at 0.1 µM) turned out to be 51%.
For `CC1(C)CC(=O)c2c(oc3cc(O)c(O)cc23)C1`, in that order: 20% (inactive) and 54%.
In the case of `O=C(C1c2ccccc2C(=O)N2CCc3ccccc3C12)N1CCN(Cc2ccccc2)CC1` (stereo not given), the inhibition of ligand binding is 41% (inactive) (at 10 µM) and 12% (binding inhibition, at 0.1 µM).
For `N=C1C(c2nc3ccccc3[nH]2)=C(O)CN1c1ccc(CC(=O)O)cc1`, in that order: 45% (active) and 96%.
For `CN(c1ccccc1C(=O)O)S(=O)(=O)c1ccc2c3c(cccc13)C(=O)N2`, in that order: 40% (inactive) and 12%.
For `O=c1nc2s/c(=C\c3ccco3)c(=O)n2nc1Cc1ccc(F)cc1`, in that order: 32% (inactive) and 61%.
As to `COC(=O)c1c(NC(=O)Cc2cccs2)sc2c1CCCC2`, the inhibition of ligand binding is, setting by setting: (at 10 µM) 57% (active); (binding inhibition, at 0.1 µM) 70%.
For `COc1ccc(C2C=C(c3ccc(Cl)cc3)Nc3nc(NC(C)=O)nn32)cc1` (stereo not given), in that order: 42% (inactive) and 22%.
As for `COc1ccc(C2Nc3ccccc3C(=O)N2c2ccccc2)cc1COc1ccccn1` (stereo not given), the inhibition of ligand binding reads like this: (at 10 µM) 17% (inactive); (binding inhibition, at 0.1 µM) 58%.
For `Cc1cc(C(=O)CSc2nnc(-c3ccccc3F)o2)c(C)n1Cc1cccs1`, in that order: 69% (active) and 16%.
For `O=C(Nc1cccc(-c2cn3cccnc3n2)c1)c1ccc2c(c1)OCO2`, in that order: 22% (inactive) and 10%.
As to `Nc1ccc2nc(-c3cccs3)[nH]c2c1`, the inhibition of ligand binding (at 10 µM) was 10% (inactive) and the inhibition of ligand binding (binding inhibition, at 0.1 µM) is 49%.
Regarding `Cc1cc(C)c(C(=O)COc2cccnc2[N+](=O)[O-])cc1C`, the inhibition of ligand binding is 19% (inactive) (at 10 µM) and 30% (binding inhibition, at 0.1 µM).
For `O=S(=O)(NCc1csc(-c2cccnc2)n1)c1cccs1`, the inhibition of ligand binding is, setting by setting: (at 10 µM) 22% (inactive); (binding inhibition, at 0.1 µM) 5%.
Regarding `c1coc(-c2nn3c(-c4ccco4)nnc3s2)c1`, the inhibition of ligand binding is 15% (inactive) (at 10 µM) and 15% (binding inhibition, at 0.1 µM).
For `CSc1ccc(S(=O)(=O)Nc2cccc(F)c2)cc1`, in that order: 45% (inactive) and 54%.
Regarding `O=C1NC(c2ccc(Br)cc2)Nc2sc3c(c21)CCC3` (stereo not given), the inhibition of ligand binding (at 10 µM) is 29% (active) and the inhibition of ligand binding (binding inhibition, at 0.1 µM) worked out at 69%.
With `Oc1c(C=Nc2cccc3cccnc23)sc2ccccc12`, the inhibition of ligand binding by setting is: (at 10 µM) 40% (inactive); (binding inhibition, at 0.1 µM) 21%.
For `Cc1cc(C(=O)Nc2sc3c(c2C#N)CCC3)no1`, in that order: 46% (active) and 66%.
For `O=C(Nc1ccc2oc(-c3ccc4ccccc4c3)nc2c1)c1cccs1`, in that order: 32% (inactive) and 51%.
For `COc1ccc(C2Nc3ccccc3C(=O)N2c2ccc(C)cc2)cc1COc1ccccn1` (stereo not given), in that order: 27% (inactive) and 11%.
For the compound `CCOc1[nH]c(/N=C/c2ccco2)c(C#N)c1C#N`, the inhibition of ligand binding is, setting by setting: (at 10 µM) 21% (inactive); (binding inhibition, at 0.1 µM) 9%.
For `O=c1[nH]c(N/N=C/c2ccc(O)cc2)nc2ccccc12`, in that order: 23% (inactive) and 37%.
